Compounds with a hit are over-represented: about 1.9% of the library has one in this group of screens.
FPRL1 binder: binds the human formylpeptide receptor-like-1 FPRL1 | P25090 | FPRL1-expressing cells, fluorescent ligand binding inhibition, flow cytometry | inhibition, % (concentration not given with the values) | 24,000 tested, 0.3% active | AID 441;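 further: 0% = buffer alone and 100% = receptor blocker peptide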
FPR binder: binds the human formylpeptide receptor FPR. FPR-expressing cells, fluorescent ligand binding, flow cytometry. 24,000 tested, 0.74% active. inhibition, % (no concentration beside the values);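 further: 0% = buffer wells and 100% = receptor blocker peptide wells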
Target sequence (P21462 whole entry, looked up): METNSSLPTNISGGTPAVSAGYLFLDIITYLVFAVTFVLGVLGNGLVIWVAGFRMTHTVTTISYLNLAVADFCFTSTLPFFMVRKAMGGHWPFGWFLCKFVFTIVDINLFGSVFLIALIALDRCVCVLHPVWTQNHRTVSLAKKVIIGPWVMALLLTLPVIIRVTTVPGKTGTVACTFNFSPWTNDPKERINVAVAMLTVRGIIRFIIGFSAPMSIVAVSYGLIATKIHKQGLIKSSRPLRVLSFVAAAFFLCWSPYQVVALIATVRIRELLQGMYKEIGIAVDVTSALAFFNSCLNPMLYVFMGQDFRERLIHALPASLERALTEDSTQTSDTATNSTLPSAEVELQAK
Prostate diff: promotes differentiation of LNCaP prostate cells; AID 795; flow cytometry side scatter, 4 d; side scatter shift, % at 10 µM; 24,000 tested, 0.56% active;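 active means side scatter shift above 30%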;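 further: androgen-responsive LNCaP prostate cancer cells in charcoal-stripped serum medium; percent of cells past a gate set so DMSO wells show 10% shift; higher shift means more granular cells and more differentiation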
Autofluor Jurkat: compound fluoresces in Jurkat cells, VLA-4 screen interference; compound autofluorescence, flow cytometry; active compounds read high; 1 = vehicle-only cell background; fluorescence ratio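 (tested at 10 µM compound in the well)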; 24,000 tested, 0.61% active;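 active means fluorescence ratio above 2.44, which is 1 plus 3 SD of all ratios; inconclusive means signal too bright to measure linearly, ratio around 10 or more; inactive means fluorescence ratio below 2.44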;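 further: green fluorescence of cells measured with 488 nm excitation and 530 nm emission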
VLA-4 agonist: allosterically activates the human VLA-4 integrin; Jurkat cells, LDV-FITC binding, flow cytometry; activation, % at 10 µM (by protocol); 24,000 tested, under 10 active; AID 528;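 active means fluorescent ligand binding to cells raised by more than 40% of the manganese-induced maximum; inconclusive means compound's own fluorescence above 85% of the ligand control signal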;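 further: 0% = ligand binding without compound and 100% = manganese-stimulated maximal binding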
VLA-4 antagonist: blocks LDV-FITC ligand binding to Mn2+-activated human VLA-4 integrin | P13612 | Jurkat cells, LDV-FITC binding with Mn2+, flow cytometry; 100% = Mn2+-driven binding gain fully reversed | inhibition, % at 10 µM (by protocol) | 24,000 tested, 0.2% active | AID 529;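 active means inhibition above 50%; inconclusive means compound itself fluorescent, judged against control cell fluorescence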;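 further: 0% = Mn2+ stimulated cells lacking compound and 100% = ligand binding without Mn2+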
Active calls of the source: *; u = inconclusive; x = no result shown. Unless noted, no stated cut-off is given here; in the data, active means inhibition above about 30%; inconclusive means no clear call, values can overlap the other calls; inactive means below that.

SMILES | FPRL1 binder | FPR binder | Prostate diff | Autofluor Jurkat | VLA-4 agonist | VLA-4 antagonist
CCOC(=O)c1[nH]c2ccc(Br)cc2c1NC(=O)CCN1CCC(C(=O)OCC)CC1 | -1 | 8 | 8 | 0.98 | -7 | 0
Cc1cccn2c(=O)c3cc(C(=O)NCCCN4CCCC4=O)n(C)c3nc12 | -2 | -3 | 10 | 1.3 | u | u
CCCOc1ccc(C2C(C(=O)c3ccc(C)o3)=C(O)C(=O)N2Cc2cccnc2)cc1 (stereo unspecified) | 11 | 52* | 4 | 1.1 | -7 | -16
Cn1c(=O)cc(SCC(=O)NCCN2CCN(c3ccccc3F)CC2)c2cc(Cl)ccc21 | -2 | -6 | 23 | 1.1 | -5 | 32
Cc1oc(-c2ccc(Cl)cc2)nc1CN1CCCC(C(=O)N2CCc3ccccc32)C1 (stereo unspecified) | -3 | 3 | 5 | 1.1 | -10 | 59*
Cc1c(C(=O)N2CCCc3ccccc32)oc2ccc(S(=O)(=O)N3CCOCC3)cc12 | -13 | 4 | 2 | 1.4 | u | u
COc1cccc2cc(C(=O)C3=C(O)C(=O)N(Cc4ccco4)C3c3cccnc3)oc12 (stereo unspecified) | 30 | 34* | x | x | x | x
CC(C)c1ccc(NC(=O)C(c2ccc3c(c2)OCO3)N2CCC3(CC2)OCCO3)cc1 (stereo unspecified) | -8 | 10 | 7 | 1.1 | -4 | 54*
COc1cccc(Cn2nnc(C(=O)NCc3ccccc3Cl)c2N)c1 | -6 | -3 | 11 | 1.5 | u | u
Cc1ccc(C2/C(=C(/O)c3ccc(Cl)cc3)C(=O)C(=O)N2CC2CCCO2)o1 (stereo unspecified) | -2 | 60* | x | x | x | x
O=C(C1=C(O)C(=O)N(Cc2ccco2)C1c1cccnc1)c1cc2ccccc2o1 (stereo unspecified) | -3 | 6 | x | x | x | x
COCCCN1C(=O)C(O)=C(C(=O)c2ccco2)C1c1cccc(Br)c1 (stereo unspecified) | -7 | 70* | x | x | x | x
CCOC(=O)N1CCN(C(=O)C2CCCN(S(=O)(=O)c3cccnc3)C2)CC1 (stereo unspecified) | -2 | 1 | 0 | 1 | -3 | 11
CCCOc1ccc(C(CC(=O)O)NC(=O)C23CC4CC(CC(C4)C2)C3)cc1 (stereo unspecified) | x | x | x | 1.1 | -26 | 113*
COc1ccc2nc(Nc3nc(C)c(C(C)=O)s3)sc2c1 | 59* | 6 | 7 | 1.2 | -12 | 63*
COCCCNC(=O)CS(=O)(=O)Cc1nc(-c2cccc(OC)c2)oc1C | 0 | 10 | 5 | 0.94 | 7 | 11
CCOC(=O)Cn1c(=NC(=O)CSC(C)=O)sc2cc(OC)ccc21 | 15 | 25 | 10 | 0.99 | 2 | 13
CCOc1cc2[nH]c(=O)n(CC3CCC(C(=O)NCCC(C)C)CC3)c(=O)c2cc1OCC (stereo unspecified) | -4 | 0 | 16 | 1.1 | -26 | 60*
CCOC(=O)C1=C(C)N=c2s/c(=C\c3ccncc3)c(=O)n2C1c1ccc2c(c1)OCO2 (stereo unspecified) | -8 | -14 | 35* | 2 | u | u
Cc1cc(C)n(-c2nc3ccccc3nc2Nc2ccc3c(c2)OCO3)n1 | -4 | -9 | 21 | 1.5 | u | u
COc1ccc(-c2cc(C#N)nc(N3CCN(c4ccccc4)CC3)n2)cc1 | 1 | -3 | x | x | x | x
COc1ccc(CN(Cc2cc3cc4c(cc3[nH]c2=O)OCO4)C(=O)NC2CCCCC2)cc1 | 3 | 14 | 8 | 1.1 | 3 | -4
COCCN1C(=O)C(=O)/C(=C(/O)c2cccc(OC)c2)C1c1ccco1 (stereo unspecified) | -5 | 15 | x | x | x | x
CCOC(=O)c1cnn(CCOC(=O)Cc2cccs2)c1NC(=O)Cc1cccs1 | 10 | 4 | 10 | 1.1 | u | u
COC(=O)c1ccccc1S(=O)(=O)N(Cc1cc2cc3c(cc2[nH]c1=O)OCO3)C1CCCCC1 | -4 | -10 | 41* | 1.1 | -7 | 15
SMILES | FPRL1 binder | FPR binder | Prostate diff | Autofluor Jurkat | VLA-4 agonist | VLA-4 antagonist
CCCN(CCC)CCNC(=O)C1CCN(Cc2nc(-c3ccc(Cl)cc3)oc2C)CC1 | -2 | 4 | 87* | 1 | 2 | 20
O=C(c1nc2n(n1)C(c1ccc(Cl)cc1)C=C(c1ccccc1)N2)N1CCOCC1 (stereo unspecified) | -8 | -3 | 13 | 3.5* | u | u
O=C(CN1CCN(Cc2ccc3c(c2)OCO3)CC1)N1CCc2[nH]c3ccc(F)cc3c2C1 | -3 | -12 | 50* | 1.1 | 6 | 3
COc1cccc(/C(O)=C2/C(=O)C(=O)N(Cc3cccnc3)C2c2ccco2)c1 (stereo unspecified) | 26 | 34* | x | x | x | x
COc1cc(C2C(C(=O)c3cccs3)=C(O)C(=O)N2Cc2ccco2)cc(OC)c1OC (stereo unspecified) | 27 | 83* | x | x | x | x
O=C(NCc1ccc(Cl)cc1)C1CCCN(S(=O)(=O)c2cnc[nH]2)C1 (stereo unspecified) | 1 | 1 | 11 | 0.97 | -1 | -10
c1cc(-c2nc3ccccc3o2)nc(-c2nc3ccccc3o2)c1 | -2 | -2 | 2 | 1.1 | 0 | -4
COc1ccc(Cl)cc1NC(=O)CSc1nnc(Cn2c(=O)sc3ccccc32)n1C | 4 | 7 | 2 | 0.81 | -8 | -10
COc1ccc(NC(=O)C(c2ccc(C)cc2)N(C)C(=O)c2cnccn2)cc1 (stereo unspecified) | 38* | 18 | 6 | 1 | 1 | -13
Cc1nc(Nc2nc(=O)c3ccccc3n2C)nc2c(C)cccc12 | -8 | -5 | 18 | 1.1 | 2 | -2
Cc1ccc(-n2nc3c(c2NC(=O)c2ccc(S(=O)(=O)N4CCOCC4)cc2)CSC3)c(C)c1 | -8 | -2 | 14 | 0.99 | 11 | -25
O=C(NC1CCCCC1)c1nc2c(nnn2Cc2ccccc2Cl)c(=O)[nH]1 | 2 | -3 | 17 | 1.1 | 7 | 2
COC(=O)c1oc2ccc(Br)cc2c1NC(=O)CN1CCN(C)CC1 | 9 | 0 | 31* | 1.1 | 3 | 6
COc1ccc(C2C(C(=O)c3ccco3)=C(O)C(=O)N2Cc2cccnc2)cc1OC (stereo unspecified) | 28 | 38* | x | x | x | x
Cc1nc2ccc(F)cc2cc1C(=O)NCC1CCCO1 (stereo unspecified) | -4 | -4 | 8 | 3.4* | u | u
O=C(NCC12CC3CC(CC(C3)C1)C2)c1cc2n(n1)C(C(F)(F)F)CC(c1ccco1)N2 (stereo unspecified) | -12 | 7 | 1 | 3.5* | u | u
CCOC(=O)c1cc2c(=O)n3ccccc3nc2n(Cc2ccco2)c1=NC(=O)c1cccnc1 | 0 | -6 | 4 | 4.3* | u | u
Cc1cc(NC(=O)c2noc3c2CCc2ccccc2-3)n(-c2ccccc2)n1 | 13 | 2 | 35* | 1 | 7 | 7
